Laboratory results as given in the supplement of paper PMC3334620.
In all, about 33,000 sequences were measured (“E-score (-0.5 to 0.5)”: median about -0.035, highest 2% from about 0.34 on). The sample holds the highest values, similar sequences and a random draw of the others, so the mix is not that of the screen.

These sequences were tested against T1, Mot3 (UniProt P54785) (assay: PBM E-score (8-mer binding enrichment) (E-score (-0.5 to 0.5)); higher = stronger / more preferred TF binding). Conditions: protein concentration: 200 nM; construct: GST-full length.
T1 sequence: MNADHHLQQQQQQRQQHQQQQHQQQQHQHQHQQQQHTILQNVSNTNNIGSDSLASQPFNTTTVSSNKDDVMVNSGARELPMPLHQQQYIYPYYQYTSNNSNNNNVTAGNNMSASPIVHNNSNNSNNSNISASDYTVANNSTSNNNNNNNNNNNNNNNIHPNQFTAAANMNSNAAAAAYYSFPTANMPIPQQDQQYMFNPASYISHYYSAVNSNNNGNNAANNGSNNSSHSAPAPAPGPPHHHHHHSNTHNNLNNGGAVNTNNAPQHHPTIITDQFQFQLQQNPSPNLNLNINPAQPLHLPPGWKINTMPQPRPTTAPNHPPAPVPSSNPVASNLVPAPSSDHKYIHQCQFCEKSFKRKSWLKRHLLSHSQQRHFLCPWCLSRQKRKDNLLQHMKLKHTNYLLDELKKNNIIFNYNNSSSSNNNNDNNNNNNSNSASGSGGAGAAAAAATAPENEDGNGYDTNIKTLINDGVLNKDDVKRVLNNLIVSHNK
Procedure: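 Universal 'all 10-mer' protein binding microarrays (Agilent AMADID 015681) probed with GST-tagged S. cerevisiae TFs (full-length or DBD) made by in vitro transcription/translation (PURExpress), about 100-200 nM. Bound TF was detected with fluorescent anti-GST. Each ungapped 8-mer (which stands for itself and its reverse complement) is scored by the PBM enrichment score (E-score), a modified Wilcoxon-Mann-Whitney statistic from -0.5 to +0.5, computed with the Universal PBM Analysis Suite. Scale: above 0.35 generally sequence-specific binding.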

Row | Sequence | PBM E-score
1 | GCCTTGCA | -0.00236
2 | CTGCCTCA | -0.15
3 | GGTGTAAC | 0.164
4 | AAATGGGG | -0.133
5 | CCGGGTCC | -0.279
6 | ACCCAGCC | -0.259
7 | GACCTGAA | -0.107
8 | CGGACAAC | -0.0115
9 | AGGCAGCC | 0.317
10 | ACACGGTG | 0.335
11 | ACGAAAAT | 0.163
12 | AGGTAACA | 0.357
13 | GTGAAAAA | 0.155
14 | CACTGGTA | -0.00383
15 | AATACATG | 0.413
16 | TAGTAATA | 0.182
17 | GCCTTGTA | 0.354
18 | GAATCGGC | -0.269
19 | GACTGCTA | -0.251
20 | GGAGCCAA | -0.117
21 | CAGAAATG | 0.00635
22 | ACAGGAGG | -0.0434
23 | CGCAGCCC | -0.265

Row | Sequence | PBM E-score
24 | CGGTACGC | -0.174
25 | ACATGATG | 0.241
26 | TGGTGTAA | 0.186
27 | CGATGGGA | -0.272
28 | GGTACACA | 0.271
29 | CCGGCGAG | -0.369
30 | GATCTCTA | -0.137
31 | CGCGTAAG | 0.299
32 | ATGTAAAT | 0.42
33 | TCTGGTAA | -0.0343
34 | CGCAGGAA | 0.356
35 | AACCATTA | 0.117
36 | CCGTTCTA | 0.17
37 | GGCAGGGA | -0.158
38 | GGCGCCCC | -0.0368
39 | ACTTGATA | 0.0522
40 | ACAGGAAC | 0.466
41 | AAGTAGGA | 0.2
42 | CGCACGGA | -0.207
43 | GTTCCTGA | 0.428
44 | TCAGGAAA | 0.394
45 | ACTGAATC | -0.0804
46 | ACGGTTGG | -0.106

Row | Sequence | PBM E-score
47 | AAGCACAT | 0.0905
48 | CGTGTAGC | 0.228
49 | CAATGAGG | -0.197
50 | AAACGCTA | -0.0463
51 | GACCAATC | -0.039
52 | TCCTGTAA | 0.338
53 | TTAGCTAA | -0.0988
54 | TAACATGA | 0.363
55 | TGGAAAAA | 0.0684
56 | GGGTACAA | -0.012
57 | CTTACCTA | 0.175
58 | AGAAGGCT | -0.0686
59 | GAAACTCA | -0.0953
60 | CCAAGGCC | -0.14
61 | ATTTCCTC | -0.0476
62 | CGACACGC | 0.157
63 | ATGTAGAA | 0.359
64 | CTGTTAAA | 0.238
65 | CTTACGTA | 0.211
66 | GACAGGAA | 0.374
67 | AGTCTATA | -0.0584
68 | CCTGCAGA | 0.303
69 | ACAAAAGA | 0.166

Row | Sequence | PBM E-score
70 | AATAGGCT | 0.161
71 | AGGGCACT | 0.0516
72 | GGTCCTTA | -0.152
73 | ATATGTAA | 0.346
74 | ACGTTCCT | 0.447
75 | CGGCACCG | -0.0283
76 | AATCAGGT | 0.153
77 | TGGGCACA | 0.356
78 | GAAGCCAC | -0.196
79 | GGGTAAAA | 0.112
80 | AAGGAACG | 0.465
81 | AATACGCT | 0.188
82 | GCGCTCCA | -0.136
83 | GTACATGA | 0.328
84 | GGTGTATA | 0.0111
85 | TCAGGCGA | -0.0408
86 | CGCGTGGC | -0.155
87 | GCAGGAAA | 0.451
88 | ATTAACAA | 0.328
89 | AAGGCAAG | 0.485
90 | GAATGCAA | -0.0468
91 | ACCATCAA | -0.0603
92 | ATAGGGAT | 0.0533

Row | Sequence | PBM E-score
93 | AATCGACA | 0.201
94 | AAGGTAGC | 0.149
95 | AGTACCAA | 0.013
96 | CTGCAAGA | 0.0551
97 | CCAAGGCG | -0.0205
98 | AGCAGGGA | -0.167
99 | ATACATAA | 0.308
100 | CATAGCGC | 0.0893
101 | GCGGTAAC | 0.063
102 | ACGCAATG | 0.23
103 | CAGTTAGC | -0.274
104 | ACCCGTCA | -0.239
105 | CAAGGAAC | 0.43
106 | AGCAGGAA | 0.395
107 | CAAGGCTC | 0.0281
108 | CGCAGGCA | 0.482
109 | CATAGGCC | 0.135
110 | CTACACTA | 0.135
111 | CAGGCAAC | 0.489
112 | ATACATAT | 0.359
113 | AATTACAC | 0.402
114 | CCCTTGTA | 0.237
115 | ATCAATGC | -0.189
